Assay results as given in PubChem BioAssay (NCI).
Compounds without any hit were thinned out: in the full panel of roughly 83,000, 20% have a hit.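 How to read the values: 0–100, growth inhibition (40 = 60% inhibited); 0, no net growth; -100 to 0, cell death (-40 = 40% of starting cells died; -100 = all dead).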 A number with no mark means an inactive call. The source made the active and inactive calls. Rule for the calls: active = growth percent below 10; inactive = the rest.

Key:
Assay in all cases: NCI-60 one-dose screen, 48 h (100 = growth as untreated, 0 = no growth, -100 = all killed)
[1] = test system: HT29 colon; details: 10 µM unless noted
[2] = test system: SNB-75 CNS; details: 10 µM unless noted
[3] = test system: SNB-19 CNS; details: 10 µM unless noted
[4] = test system: U251 CNS; details: 10 µM unless noted
[5] = test system: PC-3 prostate; details: 10 µM unless noted
[6] = test system: SK-MEL-5 melanoma; details: 10 µM unless noted
[7] = test system: UACC-62 melanoma; details: 10 µM unless noted
[8] = test system: LOX IMVI melanoma; details: 10 µM unless noted
[9] = test system: SK-MEL-28 melanoma; details: 10 µM
[10] = test system: SK-MEL-2 melanoma; details: 10 µM unless noted

| SMILES | growth [1] | growth [2] | growth [3] | growth [4] | growth [5] | growth [6] | growth [7] | growth [8] | growth [9] | growth [10] |
| --- | --- | --- | --- | --- | --- | --- | --- | --- | --- | --- |
| O=C(Nc1ccc(N2CCNCC2)cc1)c1[nH]ncc1Nc1cc(Oc2ccccc2)ncn1 | -59.7% (active) | 49.1% | 45.9% | 24.4% | -60.3% (active) | 22.8% | -5.09% (active) | -81% (active) | 46.9% | 72.3% |
| O=C1/C=C/[C@@H](O)[C@@H]2C[C@@H](O)C[C@H]2/C=C/CCCCO1 | 2.63% (active) | 29.7% | 28.7% | 39.7% | -17.5% (active) | -93.1% (active) | 64.1% | 1.64% (active) | -8.98% (active) | 8.85% (active) |
| Cc1cccc2c(=O)c3c(sc12)c(NCCCNCCO)nc1ccccc13 | -24.1% (active) | 23.8% | 64.7% | 28.7% | 43.6% | 59% | 60.2% | -88.2% (active) | 32.9% | 91.2% |
| O=C(/C=C/c1ccc(C(F)(F)F)cc1)c1ccc(Nc2nc(NCCO)nc(Nc3ccc(Cl)cc3)n2)cc1 | 5.76% (active) | 37.4% | 76% | -41.8% (active) | 32.9% | 84.7% | 62.4% | 0.53% (active) | 73% | 99.9% |
| O=c1oc2ccc(Cl)cc2c(=O)n1-c1ccc(F)cc1F | 86.6% | -12% (active) | 13.6% | 7.08% (active) | 2.49% (active) | -66.9% (active) | 3.47% (active) | 17.8% | 21.8% | -26.4% (active) |
| O=C1CCC(N2C(=O)c3cccc(NCCCCCCOc4ccc(Nc5nccc(Nc6ccccc6)n5)cc4)c3C2=O)C(=O)N1 (stereo not given) | 88.1% | 89% | 86.3% | 83.3% | 73.4% | 7.47% (active) | 71.3% | 88.1% | 82.9% | 82.5% |
| O=C1NC(=S)NC(=O)C1=Cc1cn(Cc2cn(Cc3cccc4ccccc34)nn2)c2ccccc12 | 114% | 79.4% | 97.9% | 102% | 93.9% | 93.9% | 88.3% | 91.1% | 103% | 114% |
| CCOC(=O)c1c(C=O)nc2ccccc2c1/C=C/c1ccc(Cl)cc1 | 112% | 79.7% | 92.8% | 92.6% | 91.4% | 83.1% | 102% | 96.9% | 103% | 105% |
| CCCN1CCN(c2ccc3nc(-c4ccc5nc(-c6cc(OC)ccc6OC)[nH]c5c4)[nH]c3c2)CC1 | -23.2% (active) | 90.9% | 115% | 85.8% | 103% | 99.5% | 110% | -83.3% (active) | 99.4% | 118% |
| COc1ccc(-c2nc(-c3ccccc3)c(-c3ccccc3)[nH]2)cc1OC1CCCCC1 | 99.1% | 78.7% | 85.8% | 90.3% | 64.8% | 93.6% | 76.7% | 83.4% | 96.4% | 95.1% |
| Nc1ccccc1-c1ccc(-c2ccc(Cl)cc2)c2c1[nH]c1ccccc12 | 67.4% | 83% | 81.8% | 70.6% | 14.1% | 86.9% | 60.3% | 72.5% | 97.1% | 79.6% |
| O=C(Nc1ccsc1C(=O)NC1CCCCC1)c1ccc(F)cc1 | 92.9% | 85.2% | 98.8% | 101% | 67.9% | 105% | 103% | 97.7% | 96.4% | 121% |
| Cc1sc2ncnc(Sc3nc4ccccc4[nH]3)c2c1C | -64.4% (active) | -85.4% (active) | -21.7% (active) | -80.9% (active) | -43.3% (active) | -96.9% (active) | -91.8% (active) | -80% (active) | -92.5% (active) | -81.6% (active) |
| COc1c2ccoc2c(/C=C/C=O)c2oc(-c3ccccc3)cc(=O)c12 | 87.1% | 95.2% | 87.1% | 16.3% | 37.9% | 48.6% | 83% | -41% (active) | 102% | 78.2% |
| O=C(COc1cc(O)c2c(=O)cc(-c3ccccc3)oc2c1)Nc1ccccc1 | 106% | 88% | 87.4% | 93.7% | 86.2% | 99% | 93.7% | 89.6% | 107% | 96.6% |
| COc1cccc(C(=O)Cn2cc(/C=C(\C#N)S(=O)(=O)c3ccccc3)c3ccccc32)c1 | 111% | 92.6% | 95.4% | 103% | 109% | 92.4% | 87.5% | 94.8% | 112% | 85.9% |
| C1=CC2(C=C1)OC21CCC2(C=CC3(C2)OC3C2CCCCC2)CC1 (stereo not given) | 110% | 94.2% | 104% | 99.5% | 101% | 106% | 99.7% | 92.5% | 105% | 104% |
| CCN1C(=O)N(CC)C2Nn3c(s/c(=C4\C(=O)N(C(C)C)c5ccccc54)c3=O)=NC21 (stereo not given) | 11.6% | 60.2% | 46.4% | 28.1% | 26.3% | 41.4% | 36.4% | 40.6% | 55.1% | 72.9% |
| O=C(Nc1ccc(-c2nc3ccc(NC(=O)c4ccc(Cl)cc4)cc3[nH]2)cc1)c1ccc(Cl)cc1 | -58.1% (active) | -31.6% (active) | 35.2% | 2.01% (active) | 38.3% | 9.75% (active) | 0.642% (active) | -49.6% (active) | 7.47% (active) | -33.9% (active) |
| CCOc1ccc2nc(C)cc(Nc3ccc(Br)cc3)c2c1 | 77.8% | 89.7% | 101% | 98.1% | 86.7% | 97.1% | 103% | 106% | 108% | 109% |
| O=C(Cn1cc(COc2ncnc3c2cnn3-c2ccccc2)nn1)Nc1ccccn1 | 110% | 71.9% | 90.8% | 95.7% | 90.3% | 92.3% | 80.8% | 93.8% | 97.3% | 101% |
| COc1ccc(CN2CCCC(C(=O)c3ccc(C(F)(F)F)cc3)C2)c(O)c1 (stereo not given) | 1.6% (active) | -1.83% (active) | 44.1% | 18.5% | 25.6% | 19.6% | 28.3% | 25.5% | 36.4% | -43.2% (active) |
| Nc1nc(-c2ccccc2Br)nn1-c1nc2ccccc2s1 | 101% | 96.7% | 97.2% | 107% | 103% | 104% | 96.6% | 106% | 103% | 96.7% |
| COc1cc(/C=C2\CN(C)C/C(=C\c3cc(CN4CCCCC4)c(O)c(OC)c3)C2=O)cc(CN2CCCCC2)c1O | 3.56% (active) | 66.9% | 70.9% | 15% | 32.7% | 70.6% | 60.6% | 5.17% (active) | 93.5% | 73.2% |
| OC(CNC1CCCCC1)Cn1c2ccc(I)cc2c2cc(I)ccc21 (stereo not given) | 95.7% | 50.4% | 86% | 72.6% | 62.5% | 67.7% | 64.8% | 77.4% | 81.3% | 97% |
| O=c1oc2ccc(I)cc2c(=O)n1-c1ccc(Cl)cc1F | 63.6% | -12.3% (active) | 20.8% | 0.686% (active) | -0.803% (active) | -87.2% (active) | -15.8% (active) | 13% | 10.9% | -28.6% (active) |
| CC(=O)c1ccc(Nc2nc(NCCO)nc(Nc3ccc(Cl)cc3)n2)cc1 | 96.8% | 77.5% | 92.4% | 99.7% | 90.5% | 74.9% | 78% | 87.9% | 95.2% | 95.2% |
